# Source: PubChem BioAssay (NCATS)
# Results filed as inconclusive are left out. A call without a number means that no potency is given here. Active and inactive are the calls of the source. The call rests on the fitted dose curve; in most records, active means well fitted cell-killing curve with a large enough effect; inconclusive means small, poorly fitted or top-dose-only effect, or effect the other way; inactive means flat fitted curve, though single readings scatter.
# Test: qHTS of pediatric cancer cell lines to identify multiple opportunities for drug repurposing: Confirmatory screen for control Hh wild type fibroblast cells (AID 1347121); further: nearly all actives have a fitted effect of over 70% in size
# Settings: viability qHTS; series mostly up to 45.9 µM
# Source text: Drug repurposing or repositioning has been offered as a strategy for drug development in oncology programs. This approach has special potential for childhood cancers and other rare or orphan diseases, where the expected return on new drug development has been a disincentive to pharmaceuticals.
# In this project we exploit the poly-pharmacology of drugs to discover new indications via phenotypic screening of a panel of 19 well-characterized cell lines derived from solid tumors seen in children and adolescents. The goal is to identify approved drugs with previously unrecognized anticancer properties that has the potential to reveal new mechanisms and biological processes involved in carcinogenesis or drug resistance. We employed a titration-based paradigm (quantitative high-throughput screening or qHTS), where all compounds were tested at multiple concentrations for their effect on cell viability. Concentration-response curves (CRCs) were derived directly from the primary screen, and both potency and efficacy values were used to identify compounds with robust bioactivity profiles. We screened the NIH Chemical Genomics Center (NCGC) Pharmaceutical Collection (NPC) and Mechanism Interrogation Plate (MIPE) small molecule collections of approved and investigational compounds against these cell lines; and measured metabolically active cells after 48 hours of compound treatment as a proxy for cell viability.
# Assay Submitter: Nathalia J. Martinez, National Center for Advancing Translational Sciences, National Institutes of Health, Rockville, MD, USA; email: natalia.martinez@nih.gov
# [1] Shen, M et al. Quantitative high-throughput phenotypic screening of pediatric cancer cell lines identifies multiple opportunities for drug repurposing. Oncotarget 2017 Dec 19;9(4):4758-4772. PMID 29435139.
# The cells were obtained from University of North Carolina (UNC), Pediatric Preclinical Testing Program (PPT), and Coriell Institute (CI).
# qHTS cell viability assay:
# Cells were assayed in growth media at a density of 500-1,000 cells/well. Five microliters of cells were dispensed into 1,536-well, white, solid-bottom, TC-treated plates (Greiner Bio One) using a multidrop dispenser and incubated at 37 degrees C, 5% CO2, under a humidified atmosphere for 5 hours. Twenty-three nanoliters of compounds and controls (neutral control DMSO or positive control bortezomib at final concentration of 2.3 µM) were subsequently transferred by Kalypsys pintool. For primary screens, the MIPE collection was tested at 11-point dilutions (final concentrations range from 0.78 nM to 46 µM) and the NPC collection at 8-point dilutions (final concentrations range from 0.59 nM to 46 µM). Compounds tested in follow-up screens were assayed at 11-point dilutions. Cells were incubated for 48 hours, followed by addition of 3 µL of CellTiter-Glo (Promega). After a 15 min incubation at room temperature, samples were analyzed for luminescence intensity using a ViewLux High-throughput CCD imager equipped with clear filters.
# Potency means the concentration at half of the fitted maximal effect.
row,SMILES,Potency
1,Nc1ccn([C@@H]2O[C@H](CO)[C@@H](O)C2O)c(=O)n1 (some centres not stated),inactive
2,CS(=O)(=O)OCCCCOS(C)(=O)=O,inactive
3,CC(S)C(=O)NCC(=O)O (configuration not stated),inactive
4,CCN(CC)C(=S)SSC(=S)N(CC)CC,inactive
5,c1cnc2cc3c(cc2n1)C1CNCC3C1,inactive
6,C=C(c1ccc(C(=O)O)cc1)c1cc2c(cc1C)C(C)(C)CCC2(C)C,inactive
7,CCOc1cc(CC(=O)N[C@@H](CC(C)C)c2ccccc2N2CCCCC2)ccc1C(=O)O,inactive
8,Nc1nc(Cl)nc2c1ncn2[C@H]1C[C@H](O)[C@@H](CO)O1,inactive
9,Cc1c(C(=O)NN2CCCCC2)nn(-c2ccc(Cl)cc2Cl)c1-c1ccc(Cl)cc1,inactive
10,CCCOc1ccc2nc(NC(=O)OC)[nH]c2c1,inactive
11,CC[C@]1(O)C[C@H]2CN(CCc3c([nH]c4ccccc34)[C@@](C(=O)OC)(c3cc4c(cc3OC)N(C=O)[C@H]3[C@@](O)(C(=O)OC)[C@H](OC(C)=O)[C@]5(CC)C=CCN6CC[C@]43[C@@H]65)C2)C1,inactive
12,Cc1ccc(NC(=O)c2ccc(CN3CCN(C)CC3)cc2)cc1Nc1nccc(-c2cccnc2)n1,inactive
13,Nc1nc(OCc2ccccc2)c2[nH]cnc2n1,inactive
14,Clc1ccc(C(Cn2ccnc2)OCc2ccsc2Cl)c(Cl)c1 (configuration not stated),inactive
15,Cc1nc(Nc2ncc(C(=O)Nc3c(C)cccc3Cl)s2)cc(N2CCN(CCO)CC2)n1,inactive
16,Nc1ncn([C@H]2C[C@H](O)[C@@H](CO)O2)c(=O)n1,inactive
17,Oc1ccc(-c2nc(-c3ccc(F)cc3)c(-c3ccncc3)[nH]2)cc1,inactive
18,CN(C)c1ccc2nc3ccc(=[N+](C)C)cc-3sc2c1,18.5 µM (active)
19,O=C(NCC1CCCCN1)c1cc(OCC(F)(F)F)ccc1OCC(F)(F)F (configuration not stated),inactive
20,O=C(CCc1ccc(O)cc1)c1c(O)cc(O)cc1O,inactive
21,O=C1c2c(O)cc(O)cc2OC(c2ccc(O)c(O)c2)C1O (configuration not stated),inactive
22,CC1(C)C(=O)N(CCN2CCC(C(=O)c3ccc(F)cc3)CC2)c2ccccc21,inactive
23,C[C@]12CCC(=O)C=C1CC[C@@H]1[C@H]2[C@@H](O)C[C@@]2(C)[C@H]1CC[C@]2(O)C(=O)CO,inactive
24,CN(C)c1ccc(O)c2c1C[C@H]1C[C@H]3[C@H](N(C)C)C(=O)C(C(N)=O)=C(O)[C@@]3(O)C(=O)C1=C2O,inactive
25,CCN(CCO)CCCC(C)Nc1ccnc2cc(Cl)ccc12 (configuration not stated),inactive
26,COc1cc(C(C)=O)ccc1OCCCN1CCC(c2noc3cc(F)ccc23)CC1,inactive
27,CC(C)C[C@H](NC(=O)[C@H](Cc1ccccc1)NC(=O)c1cnccn1)B(O)O,0.827 µM (active)
